According to PubChem BioAssay:
The source made the active and inactive calls.

Key:
[1] = small molecules captured by biotinylated probe aFSTL3 – biochemical, small-molecule microarray, fluorescence 635/667, stem cell growth factor project, primary screen (AID 1064); details: higher = more signal;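 note: measures binding of the biotinylated anti-FSTL3 antibody to printed compounds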
[2] = binders from COS7 lysate, DM2A8 probe, primary screen, torsin A project, cell lysate, small-molecule microarray, fluorescence 635/667 (AID 1065); details: higher = more signal, COS7 lysate expressing mutant human TOR1A
[3] = small molecules captured by biotinylated probe aFGF2 – biochemical, small-molecule microarray, fluorescence 635/667, stem cell growth factor project, primary screen (AID 1067); details: higher = more signal;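 note: measures binding of biotinylated aFGF2 protein to printed compounds on slides; z-score merges feature fluorescence and signal-to-noise across triplicate slides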
[4] = small molecules captured by biotinylated probe aFGF10 – biochemical, small-molecule microarray, fluorescence 635/667, stem cell growth factor project, primary screen (AID 1071); details: higher = more signal;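 note: score merges 667 nm spot intensity and signal to noise from triplicate slides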
[5] = molecular target: Neurogenic locus notch homolog protein 2 (Homo sapiens) (UniProt Q04721); assay: small molecules binding Notch2 protein – biochemical, small-molecule microarray, 635 nm fluorescence, stem cell growth factors, primary screen (AID 1073); details: higher = more signal
Neurogenic locus notch homolog protein 2 (Homo sapiens), sequence (Q04721 whole entry, looked up, canonical isoform): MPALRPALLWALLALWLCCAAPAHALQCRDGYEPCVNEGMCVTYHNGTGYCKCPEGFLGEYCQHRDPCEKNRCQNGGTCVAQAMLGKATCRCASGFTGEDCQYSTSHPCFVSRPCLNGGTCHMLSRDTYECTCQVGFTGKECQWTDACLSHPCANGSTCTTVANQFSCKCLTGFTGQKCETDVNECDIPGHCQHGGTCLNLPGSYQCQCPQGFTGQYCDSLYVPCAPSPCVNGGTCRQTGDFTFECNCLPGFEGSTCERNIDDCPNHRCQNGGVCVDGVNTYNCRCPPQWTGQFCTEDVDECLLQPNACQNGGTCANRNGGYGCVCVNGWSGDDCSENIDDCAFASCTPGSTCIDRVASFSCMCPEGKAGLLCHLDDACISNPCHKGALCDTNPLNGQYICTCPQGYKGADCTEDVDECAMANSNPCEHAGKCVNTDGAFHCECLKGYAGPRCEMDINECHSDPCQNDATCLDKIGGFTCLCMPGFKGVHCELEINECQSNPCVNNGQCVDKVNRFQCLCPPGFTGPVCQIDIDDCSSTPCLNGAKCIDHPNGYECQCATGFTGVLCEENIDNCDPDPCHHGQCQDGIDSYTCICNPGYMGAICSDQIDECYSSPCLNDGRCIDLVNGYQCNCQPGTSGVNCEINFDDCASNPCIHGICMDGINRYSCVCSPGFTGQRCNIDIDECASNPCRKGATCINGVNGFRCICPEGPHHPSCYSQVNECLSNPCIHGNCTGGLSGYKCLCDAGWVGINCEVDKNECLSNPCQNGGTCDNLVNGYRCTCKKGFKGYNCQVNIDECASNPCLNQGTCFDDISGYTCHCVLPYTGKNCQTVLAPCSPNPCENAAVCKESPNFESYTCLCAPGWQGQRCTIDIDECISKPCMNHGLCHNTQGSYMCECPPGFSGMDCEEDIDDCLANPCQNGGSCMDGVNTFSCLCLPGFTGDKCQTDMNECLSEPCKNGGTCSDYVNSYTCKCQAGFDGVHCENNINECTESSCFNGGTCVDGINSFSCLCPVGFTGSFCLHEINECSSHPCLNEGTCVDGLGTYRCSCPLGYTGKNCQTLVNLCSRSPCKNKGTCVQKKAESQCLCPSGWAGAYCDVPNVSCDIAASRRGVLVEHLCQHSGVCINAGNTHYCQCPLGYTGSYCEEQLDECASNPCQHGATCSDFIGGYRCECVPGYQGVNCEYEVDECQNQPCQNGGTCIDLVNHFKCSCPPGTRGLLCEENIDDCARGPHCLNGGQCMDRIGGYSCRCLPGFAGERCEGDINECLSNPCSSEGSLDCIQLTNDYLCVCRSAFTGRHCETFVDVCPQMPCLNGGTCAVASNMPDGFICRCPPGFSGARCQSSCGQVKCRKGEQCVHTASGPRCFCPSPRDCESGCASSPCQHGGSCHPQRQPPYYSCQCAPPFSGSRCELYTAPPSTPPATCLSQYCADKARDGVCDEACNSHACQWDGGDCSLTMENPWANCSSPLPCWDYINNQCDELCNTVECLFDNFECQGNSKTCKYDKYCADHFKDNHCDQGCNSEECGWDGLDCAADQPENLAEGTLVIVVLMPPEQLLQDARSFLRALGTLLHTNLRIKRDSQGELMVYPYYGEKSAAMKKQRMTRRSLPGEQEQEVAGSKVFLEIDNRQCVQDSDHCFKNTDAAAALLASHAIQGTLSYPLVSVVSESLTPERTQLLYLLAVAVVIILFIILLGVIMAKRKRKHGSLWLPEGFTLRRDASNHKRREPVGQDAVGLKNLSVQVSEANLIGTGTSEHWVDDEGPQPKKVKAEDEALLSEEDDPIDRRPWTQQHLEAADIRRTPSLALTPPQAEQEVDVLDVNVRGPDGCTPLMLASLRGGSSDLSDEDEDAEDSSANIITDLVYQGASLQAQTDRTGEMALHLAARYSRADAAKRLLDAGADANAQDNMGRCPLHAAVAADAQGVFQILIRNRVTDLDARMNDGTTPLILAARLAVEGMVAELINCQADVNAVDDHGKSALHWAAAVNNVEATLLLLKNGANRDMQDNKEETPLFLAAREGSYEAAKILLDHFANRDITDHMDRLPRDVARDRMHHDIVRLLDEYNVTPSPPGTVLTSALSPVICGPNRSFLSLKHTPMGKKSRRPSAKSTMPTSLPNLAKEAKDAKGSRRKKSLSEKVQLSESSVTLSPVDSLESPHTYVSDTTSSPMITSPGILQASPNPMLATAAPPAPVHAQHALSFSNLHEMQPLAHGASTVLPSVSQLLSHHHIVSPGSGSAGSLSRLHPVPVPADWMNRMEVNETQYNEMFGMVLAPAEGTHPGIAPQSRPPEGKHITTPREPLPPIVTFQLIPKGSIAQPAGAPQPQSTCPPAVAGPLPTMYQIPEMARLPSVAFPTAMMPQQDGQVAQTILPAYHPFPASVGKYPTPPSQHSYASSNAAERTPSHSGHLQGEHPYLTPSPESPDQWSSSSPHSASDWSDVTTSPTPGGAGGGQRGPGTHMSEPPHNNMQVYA

[6] = molecular target: Pro-neuregulin-1, membrane-bound isoform (Homo sapiens) (UniProt Q02297); assay: small molecules binding neuregulin-1 protein – biochemical, small-molecule microarray, fluorescence 635/667, psychiatric disease protein project, primary screen (AID 1075); details: NRG1 binding, 635 nm fluorescence, higher = more signal;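 note: score combines 667 nm spot fluorescence with signal to noise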
[7] = system: Neuregulin-1 EGF-like domain; assay: small molecules binding NRG1 EGF domain – biochemical, small-molecule microarray, 635 nm fluorescence, primary screen (AID 1081); details: higher = more signal;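 note: binding of the protein to compounds printed on small-molecule microarray slides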
[8] = FRG1 expression reporter modulators in myotubes – cell-based, C2C12 myotubes, firefly/Renilla luciferase, luminescence, FRG1 inhibition for FSHD, primary screen (AID 1084); details: FRG1 promoter luciferase, higher = more signal, called active from +8 up or from −8 down
[9] = small molecules captured by biotinylated probe aFST – biochemical, small-molecule microarray, fluorescence 635/667, stem cell growth factor project, primary screen (AID 1086); details: higher = more signal;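 note: score merges 667 nm fluorescence with signal-to-noise of each printed compound spot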
[10] = binders of probe aHhip on microarray, primary screen, stem cell growth factor project, biochemical, small-molecule microarray, fluorescence 635/667 (AID 1087); details: higher = more signal;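 note: score merges spot fluorescence at 667nm with spot signal to noise ratio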
[11] = system: PRMT1 (protein arginine N-methyltransferase 1); assay: small molecules binding arginine methyltransferase PRMT1 – biochemical, small-molecule microarray, 635 nm fluorescence, primary screen (AID 1088); details: higher = more signal;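 note: binding of Prmt1 protein to compounds spotted on small-molecule microarray slides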
[12] = growth effects on S. cerevisiae YJM789 – YJM789 clinical isolate, OD600, 24 h, basal, primary screen (AID 1089); details: higher = more signal, called active from +8 up or from −8 down;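 note: growth of clinical yeast isolate S. cerevisiae YJM 789 seeded 1000 cells per well; test concentration not given here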
[13] = S. pombe growth modifiers, basal conditions – strain 972, OD600, 24 h, no modulator, primary screen (AID 1090);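 note: basal condition with compound alone and no growth modifier present; test concentration not given here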; details: S. pombe 972 growth, higher = more signal, called active from +8 up or from −8 down
[14] = budding yeast growth modifiers under rapamycin – strain BY4716, OD600, 96 h, primary screen (AID 1091); note: test concentration not given here; details: S. cerevisiae BY4716 + rapamycin, higher = more signal, called active from +8 up or from −8 down
[15] = molecular target: Torsin-1A-interacting protein 2 (Homo sapiens) (UniProt Q8NFQ8); assay: small molecules binding lysate-expressed LULL1 – cell lysate, human LULL1 lysate, 635/667 nm fluorescence, primary screen (AID 1092); details: small-molecule microarray, hLULL1 lysate binding, 635 nm fluorescence; higher = more signal;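 note: probe is lysate of COS7 cells overexpressing human LULL1; score merges per-feature 667 nm fluorescence with signal-to-noise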
[16] = optical density change of DRC41 E. coli – strain DRC41, OD650, 24 h, E. coli filamentation project, primary screen (AID 1093);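 note: MC1000 strain lacking acrAB efflux and sulA so SOS filamentation is blocked; test concentration not given here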; details: E. coli DRC41 growth, higher = more signal, called active from +8 up or from −8 down
[17] = probe aLefty2 binding to arrayed compounds – biochemical, biotinylated probe, 635/667 nm fluorescence, primary screen (AID 1094); details: small-molecule microarray, higher = more signal;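 note: score merges spot fluorescence near 667 nm with spot signal-to-noise ratio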
[18] = system: Noggin (protein binding on small-molecule microarray); assay: small molecules binding Noggin protein – biochemical, 635/667 nm fluorescence, primary screen (AID 1095); details: 635 nm fluorescence, higher = more signal;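 note: score merges 667 nm feature fluorescence with signal to noise over triplicate slides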
[19] = molecular target: Neurogenic locus notch homolog protein 3 (Homo sapiens) (UniProt Q9UM47); assay: small molecules binding NOTCH3 protein – biochemical, 635/667 nm fluorescence, primary screen (AID 1096); details: small-molecule microarray, 635 nm fluorescence, higher = more signal
Neurogenic locus notch homolog protein 3 (Homo sapiens), sequence (Q9UM47 whole entry, looked up): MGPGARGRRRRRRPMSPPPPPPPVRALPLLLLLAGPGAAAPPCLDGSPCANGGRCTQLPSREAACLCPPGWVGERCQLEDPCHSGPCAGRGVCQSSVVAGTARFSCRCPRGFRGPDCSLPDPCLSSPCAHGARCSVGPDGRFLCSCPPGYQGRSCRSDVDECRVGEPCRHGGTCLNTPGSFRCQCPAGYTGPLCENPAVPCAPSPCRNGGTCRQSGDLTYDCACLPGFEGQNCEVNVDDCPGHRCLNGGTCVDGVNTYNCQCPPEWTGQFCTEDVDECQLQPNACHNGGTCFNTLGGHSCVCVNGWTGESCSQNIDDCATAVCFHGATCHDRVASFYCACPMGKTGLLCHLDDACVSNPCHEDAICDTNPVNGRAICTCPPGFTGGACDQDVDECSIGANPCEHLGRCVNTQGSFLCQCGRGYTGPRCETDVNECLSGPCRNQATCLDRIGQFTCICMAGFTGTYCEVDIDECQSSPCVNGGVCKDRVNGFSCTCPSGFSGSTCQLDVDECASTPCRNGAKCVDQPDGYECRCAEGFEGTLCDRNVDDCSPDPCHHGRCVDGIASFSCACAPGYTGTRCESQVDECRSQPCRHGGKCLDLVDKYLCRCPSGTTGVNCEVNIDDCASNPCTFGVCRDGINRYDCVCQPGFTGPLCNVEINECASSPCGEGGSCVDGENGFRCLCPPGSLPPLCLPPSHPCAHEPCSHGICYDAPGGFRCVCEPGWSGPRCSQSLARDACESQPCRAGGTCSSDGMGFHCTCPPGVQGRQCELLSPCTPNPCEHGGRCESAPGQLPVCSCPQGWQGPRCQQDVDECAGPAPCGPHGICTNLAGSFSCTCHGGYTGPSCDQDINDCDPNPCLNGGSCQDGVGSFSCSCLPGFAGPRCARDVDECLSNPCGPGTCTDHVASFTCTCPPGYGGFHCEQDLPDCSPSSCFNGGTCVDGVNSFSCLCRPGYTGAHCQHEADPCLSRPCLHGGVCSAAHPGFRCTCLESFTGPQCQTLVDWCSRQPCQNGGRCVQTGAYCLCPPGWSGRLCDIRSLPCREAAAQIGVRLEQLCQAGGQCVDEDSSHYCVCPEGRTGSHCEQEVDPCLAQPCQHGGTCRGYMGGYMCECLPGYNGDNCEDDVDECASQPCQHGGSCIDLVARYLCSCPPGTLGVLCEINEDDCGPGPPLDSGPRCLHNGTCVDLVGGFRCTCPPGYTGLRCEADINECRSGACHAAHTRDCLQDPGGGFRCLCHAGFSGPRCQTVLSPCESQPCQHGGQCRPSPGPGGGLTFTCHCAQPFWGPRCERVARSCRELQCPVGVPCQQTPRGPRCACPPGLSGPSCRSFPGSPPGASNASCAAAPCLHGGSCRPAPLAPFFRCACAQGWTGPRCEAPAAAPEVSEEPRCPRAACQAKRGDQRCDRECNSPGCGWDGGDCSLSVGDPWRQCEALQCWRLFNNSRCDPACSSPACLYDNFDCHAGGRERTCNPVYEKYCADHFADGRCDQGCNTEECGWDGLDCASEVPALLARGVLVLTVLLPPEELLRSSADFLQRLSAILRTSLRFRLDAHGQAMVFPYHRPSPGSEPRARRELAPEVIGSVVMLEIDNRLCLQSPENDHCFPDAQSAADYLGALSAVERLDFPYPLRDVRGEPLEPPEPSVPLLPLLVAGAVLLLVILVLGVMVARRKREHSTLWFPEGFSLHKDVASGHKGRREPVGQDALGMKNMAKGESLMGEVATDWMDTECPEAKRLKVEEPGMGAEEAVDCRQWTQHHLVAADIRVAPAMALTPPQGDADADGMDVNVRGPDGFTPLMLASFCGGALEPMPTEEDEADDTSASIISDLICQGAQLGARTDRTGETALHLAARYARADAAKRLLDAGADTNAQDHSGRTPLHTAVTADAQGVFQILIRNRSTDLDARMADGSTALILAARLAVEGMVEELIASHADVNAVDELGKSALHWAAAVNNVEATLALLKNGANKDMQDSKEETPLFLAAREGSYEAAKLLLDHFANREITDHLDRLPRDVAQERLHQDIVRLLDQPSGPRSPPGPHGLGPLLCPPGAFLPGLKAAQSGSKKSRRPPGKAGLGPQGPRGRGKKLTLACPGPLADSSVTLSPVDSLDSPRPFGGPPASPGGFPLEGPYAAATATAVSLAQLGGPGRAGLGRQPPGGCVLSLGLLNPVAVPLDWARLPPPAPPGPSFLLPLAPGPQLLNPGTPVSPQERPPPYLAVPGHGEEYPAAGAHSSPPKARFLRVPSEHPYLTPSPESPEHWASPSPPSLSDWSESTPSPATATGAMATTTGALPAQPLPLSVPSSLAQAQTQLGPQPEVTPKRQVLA

[20] = probe aEGFR binding to arrayed compounds – biochemical, biotinylated probe, 635/667 nm fluorescence, primary screen (AID 1097); details: small-molecule microarray, higher = more signal;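 note: probe is a biotinylated anti-EGFR antibody binding compounds printed on slides; score combines fluorescence near 667 nm and signal to noise of each spot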

For CCOC(=O)C[C@H]1[C@H](OC(=O)Cc2ccc3c(c2)OCO3)[C@@H](NC(=O)c2ccccc2)c2cc(OCCCO)ccc2N1C(=O)Cc1ccc(OC)cc1, the composite z-score [1] was -0.483, the composite z-score [2] was 0.147 and the composite z-score [3] was -0.0038. It also gave a composite z-score [4] of 0.306, a composite z-score [5] of 0.523 and a composite z-score [6] of 0.726. The composite z-score [7] was 0.049, the z-score [8] was -2.56 (inactive) and the composite z-score [9] was -0.249. For the same compound, the composite z-score [10] was -0.261, the composite z-score [11] was 0.498 and the z-score [12] was -2.62 (inactive). For the same compound, the z-score [13] was -0.91 (inactive), the z-score [14] was -0.602 (inactive) and the composite z-score [15] was 0.837. The z-score [16] was -0.429 (inactive), the composite z-score [17] was -0.0915 and the composite z-score [18] was 0.0752. For the same compound, the composite z-score [19] was 0.206 and the composite z-score [20] was -0.0978.

Work on COC(=O)[C@@]1(CCS(=O)(=O)c2ccccc2)N=C(c2ccc(OCCCO)cc2)O[C@H]1c1ccccc1N=[N+]=[N-] yielded a composite z-score [1] of -0.0367, a composite z-score [2] of 0.35 and a composite z-score [3] of -0.051. It also gave a composite z-score [4] of 0.207, a composite z-score [5] of 1.05 and a composite z-score [6] of 0.573. The composite z-score [7] was 1.21, the z-score [8] was -2.34 (inactive) and the composite z-score [9] was 0.252. For the same compound, the composite z-score [10] was -0.0346, the composite z-score [11] was 1.56 and the z-score [12] was 0.349 (inactive). For the same compound, the z-score [13] was -0.238 (inactive), the z-score [14] was 34.6 (active) and the composite z-score [15] was 3.29. For the same compound, the z-score [16] was 0.96 (inactive), the composite z-score [17] was -0.0341 and the composite z-score [18] was 0.492. It also gave a composite z-score [19] of 1.09 and a composite z-score [20] of -0.0968.

In the case of COC(=O)[C@@]1(CCC(=O)OC(C)(C)C)N=C(c2ccc(OCCCO)cc2)O[C@H]1c1ccccc1CN=[N+]=[N-], the composite z-score [1] is reported as 0.0643, the composite z-score [2] is reported as -0.13 and the composite z-score [3] is reported as -0.12. It also gave a composite z-score [4] of -0.191, a composite z-score [5] of -0.066 and a composite z-score [6] of 0.118. The composite z-score [7] was 0.148, the z-score [8] was -2.14 (inactive) and the composite z-score [9] was -0.04. The composite z-score [10] was 0.21, the composite z-score [11] was 0.373 and the z-score [12] was 0.0206 (inactive). For the same compound, the z-score [13] was 0.646 (inactive), the z-score [14] was 9.66 (active) and the composite z-score [15] was 1.85. The z-score [16] was 1.08 (inactive), the composite z-score [17] was -0.0963 and the composite z-score [18] was 0.201. It also gave a composite z-score [19] of 0.235 and a composite z-score [20] of -0.0418.

In the case of C=CC[C@@]1(C(=O)N(C)C)N=C(c2ccc(OCCCO)cc2)O[C@@H]1c1ccccc1, the composite z-score [1] is reported as 0.733, the composite z-score [2] is reported as 1.13 and the composite z-score [3] is reported as 0.0917. The composite z-score [4] was 0.794, the composite z-score [5] was 0.515 and the composite z-score [6] was 2.08. The composite z-score [7] was 1.38, the z-score [8] was -0.004 (inactive) and the composite z-score [9] was 0.598. For the same compound, the composite z-score [10] was 0.109, the composite z-score [11] was 0.52 and the z-score [12] was -0.69 (inactive). The z-score [13] was -2.28 (inactive), the z-score [14] was -2.31 (inactive) and the composite z-score [15] was 3.5. The z-score [16] was -0.343 (inactive), the composite z-score [17] was 0.363 and the composite z-score [18] was -0.474. It also gave a composite z-score [19] of -0.0401 and a composite z-score [20] of 0.464.

Work on CC(C)CNC(=O)[C@@H]1c2ccccc2C(=O)N(C2Cc3ccccc3C2)[C@H]1c1ccc(CO)cc1 yielded a composite z-score [1] of 0.192, a composite z-score [2] of -0.372 and a composite z-score [3] of -0.0737. For the same compound, the composite z-score [4] was 0.261, the composite z-score [5] was -0.51 and the composite z-score [6] was 1.29. The composite z-score [7] was 1.39, the z-score [8] was -1.56 (inactive) and the composite z-score [9] was -0.316. The composite z-score [10] was -0.166, the composite z-score [11] was 0.962 and the z-score [12] was -0.226 (inactive). The z-score [13] was -0.59 (inactive), the z-score [14] was -0.434 (inactive) and the composite z-score [15] was 2.59. The z-score [16] was 2.01 (inactive), the composite z-score [17] was 0.159 and the composite z-score [18] was -0.646. It also gave a composite z-score [19] of -0.145 and a composite z-score [20] of -0.311.
